In PubChem BioAssay (NCI):
About 83,000 compounds went through this panel and 20% of them were active in at least one assay; those are over-represented in the sample as a whole.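 Each cell line was grown in a 96-well plate and treated with one concentration of compound for 48 hours. Values below 10 were considered active.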 The source made the active and inactive calls.

Legend:
Assay in all cases: NCI-60 one-dose screen, 48 h (100 = growth as untreated, 0 = no growth, -100 = all killed)
Details in all cases: 10 µM unless noted
NCI-H23 lung = test system: NCI-H23 lung
NCI-H226 lung = test system: NCI-H226 lung
NCI-H322M lung = test system: NCI-H322M lung
HOP-62 NSCLC = test system: HOP-62 NSCLC
NCI-H460 lung = test system: NCI-H460 lung
HOP-92 NSCLC = test system: HOP-92 NSCLC
NCI-H522 lung = test system: NCI-H522 lung
A549/ATCC NSCLC = test system: A549/ATCC NSCLC
786-0 renal = test system: 786-0 renal
COLO 205 colon = test system: COLO 205 colon

Measured: growth

Cc1ccc(S(=O)(=O)NN/C(N)=N\S(=O)(=O)c2cc(C)c(Cl)cc2SCc2ccccc2)cc1
inactive: NCI-H23 lung 90.6% | NCI-H226 lung 90.4% | NCI-H322M lung 168% | HOP-62 NSCLC 82.4% | NCI-H460 lung 110% | HOP-92 NSCLC 71% | NCI-H522 lung 29.9% | A549/ATCC NSCLC 56.7% | 786-0 renal 93.4% | COLO 205 colon 115%

Cc1csc(NC(=O)c2sc3nc(-c4cccs4)ccc3c2N)n1
inactive: NCI-H23 lung 94.2% | NCI-H226 lung 96.9% | NCI-H322M lung 102% | HOP-62 NSCLC 90.4% | NCI-H460 lung 99.3% | HOP-92 NSCLC 84.7% | NCI-H522 lung 82.3% | A549/ATCC NSCLC 94.7% | COLO 205 colon 103%

CC(=O)c1sc(-c2ccccc2)cc1N
inactive: NCI-H23 lung 101% | NCI-H226 lung 96.6% | NCI-H322M lung 96.9% | HOP-62 NSCLC 94.4% | NCI-H460 lung 102% | HOP-92 NSCLC 97.7% | NCI-H522 lung 72.5% | A549/ATCC NSCLC 76% | 786-0 renal 92.7% | COLO 205 colon 109%

Cc1cc(C)on1
inactive: NCI-H23 lung 109% | NCI-H226 lung 103% | NCI-H322M lung 111% | HOP-62 NSCLC 111% | NCI-H460 lung 116% | HOP-92 NSCLC 89.3% | NCI-H522 lung 107% | A549/ATCC NSCLC 97.9% | 786-0 renal 101% | COLO 205 colon 112%

O=C(Nc1cccc2[nH]c(C(F)(F)F)nc12)c1cc(Cl)ccc1Cl
inactive: NCI-H226 lung 34.4% | NCI-H322M lung 45.9% | HOP-62 NSCLC 32.1% | NCI-H460 lung 17.2% | A549/ATCC NSCLC 19.8% | 786-0 renal 47.1% | COLO 205 colon 24.6%
active: NCI-H23 lung -3.56% | HOP-92 NSCLC -11% | NCI-H522 lung -13.2%

O=C1C=CC(=Nc2cc(Br)c(O)c(Br)c2)C=C1
inactive: NCI-H23 lung 78.1% | NCI-H226 lung 93.9% | NCI-H322M lung 105% | HOP-62 NSCLC 82.1% | NCI-H460 lung 109% | HOP-92 NSCLC 29.5% | A549/ATCC NSCLC 118% | 786-0 renal 70.2% | COLO 205 colon 113%
active: NCI-H522 lung -14.6%

C/C(=N\NC(N)=S)c1nc2ccc(Cl)cc2[nH]1
inactive: NCI-H23 lung 75.4% | NCI-H226 lung 46.3% | NCI-H322M lung 70% | HOP-62 NSCLC 43% | NCI-H460 lung 15.3% | HOP-92 NSCLC 79.5% | NCI-H522 lung 34% | A549/ATCC NSCLC 34.4% | 786-0 renal 31.2% | COLO 205 colon 45%

C[C@@H]1CC[C@@H]2[C@@H]1[C@H](OC(=O)/C=C/c1ccccc1)[C@]1(C3CCCCC3)C[C@@H](NC(=O)CO)[C@@]2(C)O1
inactive: NCI-H23 lung 95.8% | NCI-H226 lung 102% | NCI-H322M lung 92.9% | HOP-62 NSCLC 112% | NCI-H460 lung 94.5% | HOP-92 NSCLC 94.4% | NCI-H522 lung 71.9% | A549/ATCC NSCLC 101% | 786-0 renal 96.4% | COLO 205 colon 109%

CCN(CC)CCOc1ccc(/C(=C(\C)c2ccc(OC)c(F)c2)c2ccc(Cl)cc2)cc1
inactive: NCI-H23 lung 80.8% | NCI-H226 lung 102% | NCI-H322M lung 85.1% | HOP-62 NSCLC 78.5% | NCI-H460 lung 61.1% | HOP-92 NSCLC 82% | NCI-H522 lung 86.1% | A549/ATCC NSCLC 59.7% | 786-0 renal 68.2% | COLO 205 colon 42.2%

COc1cc(NC(=O)c2cccc(-c3cc(=O)c4c(OC)c(OC)c(OC)cc4o3)c2)cc(OC)c1OC
inactive: NCI-H23 lung 48.8% | NCI-H226 lung 58.5% | NCI-H322M lung 69.5% | HOP-62 NSCLC 37.5% | NCI-H460 lung 30% | HOP-92 NSCLC 24.7% | NCI-H522 lung 34.7% | A549/ATCC NSCLC 43.5% | 786-0 renal 31.8% | COLO 205 colon 44.3%

COc1ccc(N(C)c2nc(Cl)nc3cnn(C)c23)cc1
active: NCI-H226 lung 1% | NCI-H460 lung 7.51% | NCI-H522 lung -27.6% | 786-0 renal 8.74% | COLO 205 colon -68.3%
inactive: NCI-H23 lung 34.4% | NCI-H322M lung 34.1% | HOP-62 NSCLC 21.9% | HOP-92 NSCLC 28.6% | A549/ATCC NSCLC 10.8%

O=C(/C=C/c1ccccc1)c1ccc2ccccc2c1
active: NCI-H522 lung -3.88%
inactive: NCI-H23 lung 92.1% | NCI-H226 lung 98.5% | NCI-H322M lung 99.8% | HOP-62 NSCLC 96.5% | NCI-H460 lung 110% | HOP-92 NSCLC 94.6% | A549/ATCC NSCLC 96.3% | 786-0 renal 90.8% | COLO 205 colon 38.3%

Nc1c(C(=O)c2ccc(Cl)s2)sc2nc3c(cc12)CCCC3
inactive: NCI-H23 lung 91.5% | NCI-H226 lung 96.6% | NCI-H322M lung 103% | HOP-62 NSCLC 97.3% | NCI-H460 lung 98.6% | HOP-92 NSCLC 82.5% | NCI-H522 lung 83.1% | A549/ATCC NSCLC 100% | 786-0 renal 106% | COLO 205 colon 110%

CN(C)CCN1C(=O)c2cccc3c(-c4ccc(-c5nc6c7ccccc7c7ccccc7c6[nH]5)cc4)ccc(c23)C1=O
inactive: NCI-H23 lung 109% | NCI-H226 lung 101% | NCI-H322M lung 114% | HOP-62 NSCLC 106% | NCI-H460 lung 111% | HOP-92 NSCLC 71.3% | NCI-H522 lung 94.2% | A549/ATCC NSCLC 90.4% | 786-0 renal 18.2% | COLO 205 colon 105%

Cc1nc(Nc2ccc(S(=O)(=O)Nc3cc(C)on3)cc2)c2ccccc2n1
inactive: NCI-H23 lung 107% | NCI-H226 lung 99.7% | NCI-H322M lung 104% | HOP-62 NSCLC 101% | NCI-H460 lung 112% | HOP-92 NSCLC 89% | NCI-H522 lung 86.3% | A549/ATCC NSCLC 108% | 786-0 renal 98.3% | COLO 205 colon 116%

CC[C@]1(O)C[C@H]2CN(CCc3c([nH]c4ccccc34)[C@@](C(=O)OC)(c3cc4c(cc3OC)N(C=O)[C@H]3[C@@](O)(C(=O)OC)[C@H](OC(C)=O)[C@]5(CC)C=CCN6CC[C@]43[C@@H]65)C2)C1
active: NCI-H460 lung -2.68% | NCI-H522 lung -13.1% | COLO 205 colon -57.2%
inactive: NCI-H23 lung 290% | NCI-H226 lung 28.2% | NCI-H322M lung 43.7% | HOP-62 NSCLC 11.7% | HOP-92 NSCLC 72.3% | A549/ATCC NSCLC 16.6% | 786-0 renal 12.4%

C=C1C(=O)O[C@H]2[C@H]1CC/C(COC(=O)/C=C\C(=O)NCc1ccc(Cn3c(=O)sn(CCCI)c3=O)cc1)=C\CC[C@@]1(C)O[C@@H]21
inactive: NCI-H322M lung 17.3%
active: NCI-H23 lung -72.1% | NCI-H226 lung -77% | HOP-62 NSCLC -36% | NCI-H460 lung -79.1% | HOP-92 NSCLC -68.6% | NCI-H522 lung -56.1% | A549/ATCC NSCLC -0.92% | 786-0 renal -76.9% | COLO 205 colon -52.7%

Cn1nnnc1-c1ccc(N)cc1
inactive: NCI-H23 lung 88.7% | NCI-H226 lung 107% | NCI-H322M lung 92.7% | HOP-62 NSCLC 95.9% | NCI-H460 lung 105% | HOP-92 NSCLC 96.3% | NCI-H522 lung 84.2% | A549/ATCC NSCLC 95.6% | 786-0 renal 93.8% | COLO 205 colon 110%

Clc1ccc(/C=C/c2nc(Nc3ccc(Cl)cc3)c3ccccc3n2)cc1
inactive: NCI-H23 lung 93.1% | NCI-H226 lung 92.6% | NCI-H322M lung 96.4% | HOP-62 NSCLC 120% | NCI-H460 lung 103% | HOP-92 NSCLC 107% | NCI-H522 lung 90.8% | A549/ATCC NSCLC 102% | 786-0 renal 102% | COLO 205 colon 112%

Cc1nc(Nc2cccc(NC(=O)Nc3ccc(Cl)cc3)c2)c2ccccc2n1
inactive: NCI-H23 lung 96% | NCI-H226 lung 90.4% | NCI-H322M lung 89.7% | HOP-62 NSCLC 107% | NCI-H460 lung 70.5% | HOP-92 NSCLC 90.7% | NCI-H522 lung 68.6% | A549/ATCC NSCLC 91.6% | 786-0 renal 96.1% | COLO 205 colon 103%

CC1(C)CC(=O)c2c(ccc(C(=O)C[C@H](N)CO)c2N)O1
inactive: NCI-H23 lung 54.4% | NCI-H226 lung 58.3% | NCI-H322M lung 15% | HOP-62 NSCLC 22% | HOP-92 NSCLC 53.7% | NCI-H522 lung 46.2% | A549/ATCC NSCLC 34.7% | 786-0 renal 77.5% | COLO 205 colon 47%
active: NCI-H460 lung 6.79%

O=C(Nc1ccccc1)c1sc(-c2cccc(C(F)(F)F)c2)cc1O
active: HOP-92 NSCLC -7.04%
inactive: NCI-H23 lung 54.1% | NCI-H226 lung 80.1% | NCI-H322M lung 77.1% | HOP-62 NSCLC 79.5% | NCI-H460 lung 49.4% | NCI-H522 lung 39.6% | A549/ATCC NSCLC 64.2% | 786-0 renal 89.6% | COLO 205 colon 107%

CN(C)CCn1cc(-c2ccc3c(Nc4ccc(CC(=O)Nc5cccc(F)c5)cc4)ncnc3c2)cn1
active: NCI-H23 lung -57.2% [30 µM] | NCI-H226 lung -36.7% [30 µM] | NCI-H322M lung -94.5% [30 µM] | HOP-62 NSCLC -23.2% [30 µM] | NCI-H460 lung -74.1% [30 µM] | HOP-92 NSCLC -28.8% [30 µM] | NCI-H522 lung -30.5% [30 µM] | A549/ATCC NSCLC -41.4% [30 µM] | 786-0 renal -50.8% [30 µM] | COLO 205 colon -61.8% [30 µM]

Cc1nc(Nc2ccc(N)cc2)c2ccccc2n1
inactive: NCI-H23 lung 86.8% | NCI-H226 lung 97.6% | NCI-H322M lung 117% | HOP-62 NSCLC 104% | NCI-H460 lung 102% | HOP-92 NSCLC 109% | NCI-H522 lung 80.8% | A549/ATCC NSCLC 103% | 786-0 renal 107% | COLO 205 colon 92.2%
